Measured values from PubChem BioAssay AID1159580 (chemical genetic matrix, 2015).
The whole screen tested about 5,500 compounds, of which about 2,000 (36%) were called active. Roughly 18% stayed inconclusive and do not appear here. Cut-off read from the data, not from the text of the source: active = normalized growth mostly below about 0.91 (no sharp cut-off); inconclusive = no clear call, values can overlap the other calls; inactive = mostly above about 0.92. The list shows a part of the results.

Assay: chemical genetic growth profiling, strain panel (AID 1159580);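 note: tested at 20 µM; growth read once vehicle control cultures reached saturation at 30 °C; 1 = growth at the plate median or of vehicle wells; lower values mean less growth of the strain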
Conditions: growth OD

Measured: normalized growth

Cc1c(N(C)C)c(=O)n(-c2ccccc2)n1C
inactive: S. cerevisiae deletion strains, locus YKL009W, strain mrt4, hits give low values 0.984 | S. cerevisiae deletion strains, locus YKL068W, hits give low values 0.991 | S. cerevisiae deletion strains, locus YKL085W, strain MDH1 (second series), hits give low values 0.985 | S. cerevisiae deletion strains, locus YKL085W, strain MDH1, hits give low values 0.985 | S. cerevisiae deletion strains, locus YKL160W, strain elf1, hits give low values 0.988 | S. cerevisiae deletion strains, locus YKL190W, strain CNB1, hits give low values 0.988 | S. cerevisiae deletion strains, locus YKR001C, strain vps1, hits give low values 1 | S. cerevisiae deletion strains, locus YKR026C, strain gcn3, hits give low values 0.992 | S. cerevisiae deletion strains, locus YKR091W, strain srl3, hits give low values 0.976 | S. cerevisiae deletion strains, locus YLL001W, strain dnm1, hits give low values 0.972 | S. cerevisiae deletion strains, locus YLL026W, hits give low values 0.973 | S. cerevisiae deletion strains, locus YLL041C, strain sdh2, hits give low values 0.992 | S. cerevisiae deletion strains, locus YLR027C, strain aat2, hits give low values 0.97 | S. cerevisiae deletion strains, locus YLR039C, strain RIC1, hits give low values 0.983 | S. cerevisiae deletion strains, locus YLR058C, strain SHM2, hits give low values 0.997 | S. cerevisiae deletion strains, locus YLR102C, strain apc9, hits give low values 0.992 | S. cerevisiae deletion strains, locus YLR113W, strain HOG1, hits give low values 1.03 | S. cerevisiae deletion strains, locus YLR221C, strain rsa3, hits give low values 1.06 | S. cerevisiae deletion strains, locus YLR258W, strain gsy2, hits give low values 0.985 | S. cerevisiae deletion strains, locus YLR262C, strain YPT6 (second series), hits give low values 0.971 | S. cerevisiae deletion strains, locus YLR262C, strain YPT6, hits give low values 0.972 | S. cerevisiae deletion strains, locus YLR268W, strain sec22, hits give low values 0.963 | S. cerevisiae deletion strains, locus YLR320W, strain mms22, hits give low values 0.994 | S. cerevisiae deletion strains, locus YLR330W, strain CHS5, hits give low values 0.989 | S. cerevisiae deletion strains, locus YLR342W, strain FKS1 (second series), hits give low values 1.05 | S. cerevisiae deletion strains, locus YLR342W, strain FKS1, hits give low values 0.961 | S. cerevisiae deletion strains, locus YLR357W, strain rsc2, hits give low values 0.935 | S. cerevisiae deletion strains, locus YLR370C, strain arc18, hits give low values 0.984 | S. cerevisiae deletion strains, locus YLR371W, strain rom2, hits give low values 0.991 | S. cerevisiae deletion strains, locus YLR384C, strain iki3, hits give low values 0.991 | S. cerevisiae deletion strains, locus YLR418C, strain cdc73, hits give low values 1.03 | S. cerevisiae deletion strains, locus YML016C, strain PPZ1, hits give low values 1 | S. cerevisiae deletion strains, locus YML032C, strain rad52, hits give low values 0.967 | S. cerevisiae deletion strains, locus YML120C, strain ndi1, hits give low values 0.993 | S. cerevisiae deletion strains, locus YML124C, strain tub3, hits give low values 0.997 | S. cerevisiae deletion strains, locus YMR058W, strain fet3, hits give low values 1.01 | S. cerevisiae deletion strains, locus YMR078C, strain ctf18, hits give low values 0.985 | S. cerevisiae deletion strains, locus YMR125W, strain sto1, hits give low values 0.989 | S. cerevisiae deletion strains, locus YMR129W, hits give low values 0.991 | S. cerevisiae deletion strains, locus YMR205C, strain PFK2, hits give low values 0.991 | S. cerevisiae deletion strains, locus YMR223W, strain ubp8, hits give low values 1.02 | S. cerevisiae deletion strains, locus YMR231W, strain pep5, hits give low values 0.978 | S. cerevisiae deletion strains, locus YMR263W, strain SAP30, hits give low values 0.989 | S. cerevisiae deletion strains, locus YMR307W, strain GAS1, hits give low values 1.08 | S. cerevisiae deletion strains, locus YNL067W, strain RPL9B, hits give low values 0.978 | S. cerevisiae deletion strains, locus YNL071W, strain lat1, hits give low values 1 | S. cerevisiae deletion strains, locus YNL128W, strain TEP1, hits give low values 0.983 | S. cerevisiae deletion strains, locus YNL153C, strain GIM3, hits give low values 0.985 | S. cerevisiae deletion strains, locus YNL183C, strain NPR1, hits give low values 0.988 | S. cerevisiae deletion strains, locus YNL209W, strain ssb2, hits give low values 1.01 | S. cerevisiae deletion strains, locus YNL233W, strain BNI4, hits give low values 0.986 | S. cerevisiae deletion strains, locus YNL248C, strain rpa49, hits give low values 1 | S. cerevisiae deletion strains, locus YNL250W, strain rad50, hits give low values 0.972 | S. cerevisiae deletion strains, locus YNL271C, strain bni1, hits give low values 0.966 | S. cerevisiae deletion strains, locus YNL298W, strain CLA4, hits give low values 1 | S. cerevisiae deletion strains, locus YNL307C, strain MCK1, hits give low values 0.996 | S. cerevisiae deletion strains, locus YNL322C, strain KRE1 (second series), hits give low values 0.975 | S. cerevisiae deletion strains, locus YNL322C, strain KRE1, hits give low values 0.991 | S. cerevisiae deletion strains, locus YNR049C, strain mso1, hits give low values 0.996 | S. cerevisiae deletion strains, locus YNR052C, strain pop2, hits give low values 0.993 | S. cerevisiae deletion strains, locus YOL006C, strain TOP1, hits give low values 0.978 | S. cerevisiae deletion strains, locus YOL012C, strain htz1 2 | S. cerevisiae deletion strains, locus YOL147C, strain pex11, hits give low values 0.985 | S. cerevisiae deletion strains, locus YOR001W, strain rrp6, hits give low values 0.971 | S. cerevisiae deletion strains, locus YOR061W, strain CKA2, hits give low values 0.995 | S. cerevisiae deletion strains, locus YOR069W, strain VPS5, hits give low values 1 | S. cerevisiae deletion strains, locus YOR070C, strain gyp1, hits give low values 0.999 | S. cerevisiae deletion strains, locus YOR080W, strain dia2, hits give low values 0.98 | S. cerevisiae deletion strains, locus YOR083W, strain WHI5, hits give low values 0.956 | S. cerevisiae deletion strains, locus YOR106W, strain vam3, hits give low values 0.988 | S. cerevisiae deletion strains, locus YOR136W, strain idh2, hits give low values 1 | S. cerevisiae deletion strains, locus YOR144C, strain elg1, hits give low values 0.992 | S. cerevisiae deletion strains, locus YOR184W, strain ser1, hits give low values 1.01 | S. cerevisiae deletion strains, locus YOR231W, strain MKK1, hits give low values 0.992 | S. cerevisiae deletion strains, locus YOR265W, strain rbl2, hits give low values 0.998 | S. cerevisiae deletion strains, locus YOR270C, strain vph1, hits give low values 1.04 | S. cerevisiae deletion strains, locus YOR290C, strain snf2, hits give low values 0.996 | S. cerevisiae deletion strains, locus YOR316C, strain cot1, hits give low values 0.998 | S. cerevisiae deletion strains, locus YPL051W, strain arl3, hits give low values 0.992 | S. cerevisiae deletion strains, locus YPL055C, strain LGE1, hits give low values 1 | S. cerevisiae deletion strains, locus YPL078C, strain atp4, hits give low values 0.98 | S. cerevisiae deletion strains, locus YPL106C, strain sse1, hits give low values 0.974 | S. cerevisiae deletion strains, locus YPL240C, strain hsp82, hits give low values 0.99 | S. cerevisiae deletion strains, locus YPL241C, strain CIN2, hits give low values 0.996 | S. cerevisiae deletion strains, locus YPL256C, strain CLN2, hits give low values 1.02 | S. cerevisiae deletion strains, locus YPR119W, strain clb2, hits give low values 0.994 | S. cerevisiae deletion strains, locus YPR141C, strain kar3, hits give low values 0.966 | S. cerevisiae deletion strains, locus YPR163C, strain tif3, hits give low values 0.976 | S. cerevisiae deletion strains, locus YPR167C, strain met16, hits give low values 0.989 | S. cerevisiae deletion strains, strain wtn01, hits give low values 0.997 | S. cerevisiae strains, strain wild type, hits give low values 0.995
